FECH block: inhibitors of human ferrochelatase, primary screen, biochemical, purified FECH, Ni-mesoporphyrin absorbance. Ferrochelatase, mitochondrial (Homo sapiens), P22830. Ni-mesoporphyrin absorbance 550 nm. calls only at 10 µM (by protocol). 3.3% of 20,000 active. AID 1671448, 2021;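 active means enzyme reaction rate more than 3 SD below the solvent-only control wells on the same plate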;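 further: lower slope than DMSO wells means FECH inhibition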
* marks the source's active call; other numbers are inactive results; i = inactive; + = active, no number. Shown is part of a subset that was picked to be rich in hits.

SMILES	FECH block
NC(=O)c1ccccc1NC(=O)c1cccn(Cc2cccc(Cl)c2)c1=O	i
NC(=O)c1ccc(NC(=O)c2cccn(Cc3cccc(Cl)c3)c2=O)cc1	i
Cc1cc(C(=O)N2CC[C@H]3CC[C@@H](C2)N3)cc(=O)[nH]1	i
O=C(Nc1ccon1)c1cccn(Cc2cccc(Cl)c2)c1=O	+
FC(F)(F)CCc1ccnc(N2CCCN3CCC[C@H]3C2)n1	i
